# Compounds with a hit are over-represented: about 15% of the library has one in this group of screens.
# 12-LOX inh – blocks human arachidonate 12S-lipoxygenase; P18054; purified 12hLO, xylenol orange hydroperoxide absorbance; Potency, µM (titrated, usually from 108 µM), for inactives: at the top dose activity change, negative = inhibition, hits mostly inhibitors; 1.1% of 580,000 active
# Target sequence (P18054 whole entry, looked up): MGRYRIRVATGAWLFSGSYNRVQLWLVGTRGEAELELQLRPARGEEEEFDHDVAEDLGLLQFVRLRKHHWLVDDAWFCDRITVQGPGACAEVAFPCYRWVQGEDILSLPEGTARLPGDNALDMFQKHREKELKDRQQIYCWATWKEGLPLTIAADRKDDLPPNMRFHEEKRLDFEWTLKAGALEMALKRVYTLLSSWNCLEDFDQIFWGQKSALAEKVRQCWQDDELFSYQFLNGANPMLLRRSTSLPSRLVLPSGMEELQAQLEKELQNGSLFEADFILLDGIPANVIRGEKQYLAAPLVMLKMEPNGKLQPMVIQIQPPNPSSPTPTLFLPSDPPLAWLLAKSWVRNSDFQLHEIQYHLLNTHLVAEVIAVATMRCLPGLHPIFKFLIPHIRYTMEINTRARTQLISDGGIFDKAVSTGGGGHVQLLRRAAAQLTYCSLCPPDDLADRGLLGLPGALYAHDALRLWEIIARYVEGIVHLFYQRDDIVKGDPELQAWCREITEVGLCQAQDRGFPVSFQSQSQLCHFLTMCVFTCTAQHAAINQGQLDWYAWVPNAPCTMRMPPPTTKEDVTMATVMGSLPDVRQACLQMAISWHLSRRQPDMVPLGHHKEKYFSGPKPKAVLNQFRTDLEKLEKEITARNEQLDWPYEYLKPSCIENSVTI
#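 Purified human 12hLO at 150 nM in 25 mM Hepes, 0.01% Triton X-100, pH 7.0, preincubated 15 min at room temperature with compound. Reaction started with 40 uM arachidonic acid, 30 min at room temperature. Hydroperoxide measured by Fe-xylenol orange, 573/405 nm absorbance ratio.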
# TDP1 cell CPT – DT40-hTDP1 cell growth loss with CPT | chicken DT40 Tdp1-/-;hTDP1 cells + 20 nM CPT, ATP luminescence, 48 h | Potency, µM (doses to about 46.2 µM), without a hit: at the highest dose activity change, negative = growth inhibition, most hits filed as inhibitors | 12% of 420,000 active; note: nearly all actives have a fitted effect of over 55% in size
#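 Chicken DT40 Tdp1-/- cells complemented with human TDP1, 400 cells/well, exposed to compounds plus 20 nM camptothecin for at least 48 h at 37 C; viability read as ATP content by CellTiter-Glo luminescence.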
# RORg inh – inhibitors of mouse ROR gamma transcriptional activity. P51450. Drosophila S2 Gal4-RORgamma UAS-luciferase reporter, 20 h. Potency, µM (highest dose often 53.6 µM), for inactives: at the top dose activity change, negative = inhibition, usual class: inhibitors. 5.4% of 310,000 active; note: nearly all actives have a fitted effect of over 60% in size
#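 Luciferase reporter read in Schneider cells carrying Gal4-RORγ (mouse) and UAS-Photinus luciferase; cells given compound 1 h before 700 uM copper sulfate induction, then incubated 20 h at ambient temperature.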
# ELG1 repair inh – inhibitors of ELG1-dependent DNA repair in HEK293T cells | Potency, µM (highest dose often 46.1 µM), for inactives: at the top dose activity change, negative = inhibition, usual class: inhibitors | 2.3% of 330,000 active | HEK293T ELG1-luciferase reporter, luminescence, 16 h; DNA damage induced by 5-fluorouridine; note: nearly all actives have a fitted effect of over 55% in size
#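 Step one: seed 2,000 cells per well. Step two: pin-transfer compound or DMSO alongside 5-fluorouridine. Step three: incubate 16 hr, 37 °C, 5% CO2. Step four: add ONE-Glo, wait 30 min, read luminescence.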
# VP16 counter – inhibits Gal4-VP16 luciferase reporter, ROR gamma counter-screen. Drosophila S2 Gal4-VP16 UAS-luciferase, luminescence, 20 h. Potency, µM (top dose mostly 53.6 µM), without a hit: top-dose activity, negative = inhibition, most hits filed as inhibitors. 3.5% of 310,000 active. AID 2546;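 note: Gal4-VP16 expression switched on by copper sulfate through the metallothionein promoter; nearly all actives have a fitted effect of over 50% in size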
# DT40 TDP1 no CPT – qHTS for Inhibitors of human tyrosyl-DNA phosphodiesterase 1 (TDP1): qHTS in cells in absence of CPT; DT40 Tdp1-/- hTDP1 cells, no CPT, ATP luminescence, 48 h; Potency, µM (series often up to 46.2 µM), without a hit: at the top dose activity change, negative = growth inhibition, actives largely listed as inhibitors; 15% of 420,000 active; AID 686978, 2013; note: nearly all actives have a fitted effect of over 55% in size
#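 A cellular qHTS used chicken DT40 cells lacking endogenous Tdp1 but carrying stably transfected human TDP1. Compounds were applied without camptothecin, and cell growth kinetics were judged by ATP-dependent luminescence after ≥48 hr.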
# The depositor's hits bear a star; u = inconclusive; x = no result shown; [ ] = remark or other dose. Calls come from the whole dose curve; as a rule, active = well fitted curve in the direction sought with a large enough effect; inconclusive = small, poorly fitted or top-dose-only effect, or another doubt; inactive = no such curve, though single readings can be large; an effect the other way counts as inactive or inconclusive. % is set by controls: 0 for no effect and ±100 for the full control effect; potency is the fitted concentration of half-maximal effect.
SMILES,12-LOX inh,TDP1 cell CPT,RORg inh,ELG1 repair inh,VP16 counter,DT40 TDP1 no CPT
COc1ccc(/C=C/C(=O)ONC2=NCCCCC2)cc1OC,15%,23µM*,11µM*,-8%,-24%,u
Cc1cc(NC(=O)C2CCCCC2)n(-c2nc3ccccc3[nH]2)n1,-2%,23µM*,1.6µM*,u,1.4µM*,16µM*
Cc1cc(-c2csc(N)n2)c(C)n1CCC(C)C,-58%,u,-15%,-3%,2%,u
CCCCOc1ccc(C(=O)N(Cc2nc(-c3ccc(Cl)cc3)no2)C(C)C)cc1,-16%,u,x,x,x,u
Cc1ccc(C)c(-n2nnc(C(=O)Nc3ccc(Br)cc3)c2C)c1,-18%,10µM*,x,x,x,5.2µM*
C/C(=N\NC(=O)c1nnn(-c2nonc2N)c1-c1ccc2c(c1)OCO2)c1cccs1,2%,1.6µM*,-12%,2%,-8%,u
COc1cc2c(C#N)c(N3CCc4ccccc4C3)nc(N)c2c(N)n1,-6%,21µM*,11%,u,-3%,21µM*
O=C1CC2(CCN(C(=O)c3ccc([N+](=O)[O-])cc3)CC2)Oc2ccccc21,-8%,u,x,u,x,u
Cc1cccc(CSc2ncc(CO)n2C)c1,0%,-11%,22%,27%,-1%,u
Cc1cc2c(c(=O)n(-c3ccccc3)c(=O)n2CC(=O)Nc2ccccc2F)n1C,45µM*,x,x,x,x,x
Cc1ccc(Cn2c(=N)c(C(=O)NC3CCCC3)cc3c(=O)n4ccccc4nc32)cc1,x,10µM*,-20%,-10%,-5%,6.5µM*
COCC(=O)N(C1CCOCC1)C1CCN(C(=O)Cc2ccc(C)cc2)CC1,47%,x,x,x,x,x
CCCOc1ccc(/C=N/Nc2cc(N3CCOCC3)ncn2)c(O)c1,0%,u,u,2.9µM*,18µM*,10µM*
CCOc1cc(CNCCSc2nnnn2-c2ccccc2)cc(Cl)c1OC,5%,u,x,x,x,21µM*
COc1ccc(CNC(=O)Cc2nn(C)c(=O)c3ccccc23)cc1OC,20%,x,x,x,x,x
CCCCN(C)C(=O)Cn1c(C2CC(=O)N(c3cccc(C)c3)C2)nc2ccccc21 (stereo not given),-38%,x,x,x,x,x
Cc1ccc(C(=O)N2CCC3(CC2)NC(=O)N(c2ccccc2)N3)cc1F,4µM*,x,x,x,x,x
CCNC(=O)N(C1CC1)C1CCOC2(CCN(C(=O)Nc3ccccc3F)CC2)C1 (stereo not given),48%,x,x,x,x,x
O=C(c1cccnc1)N1CCCC(c2noc(COc3ccccc3F)n2)C1 (stereo not given),36%,x,x,x,x,x
COc1cc(/C=C(\C#N)C(=O)NC2CCCCC2C)ccc1OS(=O)(=O)c1ccc(C)cc1 (stereo not given),-1%,u,u,u,11µM*,16µM*
Cc1nn2c(-c3cccc(NC(=O)CSc4nc5ccccc5o4)c3)nnc2c2ccccc12,22%,12µM*,u,u,-17%,7.3µM*
COc1ccc(CCC(=O)N(CC#N)C2CC2)cc1,14%,x,x,x,x,x
O=C(Nc1ccccc1Br)C12CC3CC(CC(Cl)(C3)C1)C2,9%,x,x,x,x,x
Cc1ccsc1/C=N/n1c(COc2ccccc2)n[nH]c1=S,u,11%,6.3µM*,-3%,6.3µM*,-3%
COC(=O)C1=C(C)N(Cc2ccccc2)C(=NCc2cccc(Cl)c2)N[C@H]1c1cccc(F)c1,x,2.6µM*,u,u,u,3.7µM*
CCN(c1ccccc1)S(=O)(=O)c1ccc(OC)c(NC(=O)CN2C(=O)NC(C)(C)C2=O)c1,161%,-14%,x,20%,x,-1%

# High-throughput results: PubChem, National Center for Advancing Translational Sciences (NCATS)
